# Test results published in PubChem BioAssay (NCI).
# The panel holds about 83,000 compounds, 20% with a hit somewhere; the sample as a whole holds those more often.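 Plates (96-well) were seeded with cells, treated with compound at one concentration, and incubated for 48 hours before percent growth was determined.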 A number with no mark means an inactive call. Active and inactive are the calls of the source. How the source made its calls: active means growth percent below 10; inactive means the rest.
# Assays:
# Assay in all cases: NCI-60 one-dose screen, 48 h (100 = growth as untreated, 0 = no growth, -100 = all killed)
# SR leukemia = settings: 10 µM
# RPMI-8226 leukemia = settings: 10 µM
# OVCAR-8 ovarian = settings: 10 µM
# OVCAR-5 ovarian = settings: 10 µM
# OVCAR-4 ovarian = settings: 10 µM
# OVCAR-3 ovarian = settings: 10 µM
# HS 578T breast = settings: 10 µM
# NCI/ADR-RES ovarian = settings: 10 µM
# T-47D breast = settings: 10 µM
# BT-549 breast = settings: 10 µM
# MDA-MB-435 melanoma = settings: 10 µM
# SW-620 colon = settings: 10 µM
# MCF7 breast = settings: 10 µM unless noted
# HCT-116 colon = settings: 10 µM
# HCC-2998 colon = settings: 10 µM
# KM12 colon = settings: 10 µM
# SK-OV-3 ovarian = settings: 10 µM
# IGROV1 ovarian = settings: 10 µM
SMILES,growth (SR leukemia),growth (RPMI-8226 leukemia),growth (OVCAR-8 ovarian),growth (OVCAR-5 ovarian),growth (OVCAR-4 ovarian),growth (OVCAR-3 ovarian),growth (HS 578T breast),growth (NCI/ADR-RES ovarian),growth (T-47D breast),growth (BT-549 breast),growth (MDA-MB-435 melanoma),growth (SW-620 colon),growth (MCF7 breast),growth (HCT-116 colon),growth (HCC-2998 colon),growth (KM12 colon),growth (SK-OV-3 ovarian) [%],growth (IGROV1 ovarian) [%]
O=C1Cc2cc(O)ccc2O1,91.8%,96.1%,102%,113%,118%,120%,119%,107%,101%,109%,105%,113%,101%,101%,105%,112%,,
CC[N+](C)(CC)CCO,104%,102%,94.3%,100%,,108%,107%,105%,93.4%,99.9%,100%,100%,103%,105%,102%,110%,103,104
COc1cc(C(=O)N/N=C/c2cccc([N+](=O)[O-])c2)cc(OC)c1OC,28.5%,77.1%,83.1%,83.7%,,12.2%,49.3%,38.1%,51.9%,58%,1.31% (active),23.8%,23.9%,23.9%,52.7%,19%,67.2,60.6
CC1(c2ccccc2)NC(=O)NC1=O (stereo not given),102%,105%,103%,109%,115%,121%,,114%,109%,,113%,115%,,111%,102%,112%,,
CC(C)(N)COS(=O)(=O)O,103%,102%,102%,107%,105%,104%,99.8%,114%,108%,100%,94.6%,101%,95.5%,95.4%,112%,99.1%,,108
O=C(O)C(O)c1ccccc1 (stereo not given),94.7%,113%,105%,103%,98.6%,,110%,105%,95.1%,97.1%,108%,107%,99.1%,96.7%,103%,99.3%,,107
O=C(/C=C/C(=O)c1ccccc1)c1ccccc1,71.3%,80.8%,110%,115%,108%,102%,,114%,92.4%,,100%,,75.2%,87.6%,107%,111%,115,
CC1Cc2ccccc2O1 (stereo not given),100%,109%,112%,110%,119%,118%,111%,,104%,134%,124%,111%,99.6%,112%,86.4%,107%,,111
CC(C)(O)C#CC#CC(C)(C)O,97.9%,92.1%,99.2%,97.8%,104%,,100%,96.9%,,93.7%,103%,104%,101%,96.5%,96.4%,108%,,102
Nc1ncnc2c1nc(N)n2C1OC(CO)C(O)C1O (stereo not given),-3.14% (active),5.98% (active),2.25% (active),-12.9% (active),-2.8% (active),-12.9% (active),-13.9% (active),-45.2% (active),-46.3% (active),-83.6% (active),-80.3% (active),-11.8% (active),-20.5% (active),1.19% (active),-82% (active),-77.3% (active),,
CC1C(=O)c2ccccc2CC1C(=O)O (stereo not given),95.8%,110%,97%,103%,108%,129%,119%,,102%,105%,108%,115%,99.3%,110%,89.7%,123%,,100
CC(=O)OCC1OC(OC2=C(CC=C(C)C)C(=O)c3ccccc3C2=O)C(OC(C)=O)C(OC(C)=O)C1OC(C)=O (stereo not given),-42.9% (active),-13.1% (active),53.6%,89.7%,,-33.1% (active),18%,32.4%,-61.3% (active),-6.85% (active),-17.1% (active),11.1%,-60.2% (active),1.75% (active),77.9%,5.15% (active),84.4,68
CCCCC(CC)COC(C)=O (stereo not given),103%,110%,102%,103%,100%,105%,106%,99.2%,97.2%,107%,105%,104%,96%,108%,105%,101%,,112
O=[N+]([O-])c1ccc(N=Nc2ccc(O)c3ccccc23)cc1,19.4%,28.5%,10.6%,124%,40.1%,-0.85% (active),1.22% (active),28.1%,9.85% (active),,52.7%,34%,19.5%,,,33.1%,,38.1
COC(=O)Nc1cccc(Cl)c1OC,101%,99.3%,106%,92.6%,111%,111%,95.4%,110%,104%,111%,101%,71.7%,104%,107%,104%,111%,,110
Cc1ccccc1N=C(c1ccccc1)C1C(=O)c2ccccc2C1=O,27%,59.9%,97.4%,103%,101%,71.9%,83%,80.2%,40.4%,42.6%,27%,84.3%,55.2%,46.4%,104%,,,55.3
CCC(O)CC(CC)CO (stereo not given),108%,111%,104%,104%,,,130%,110%,115%,,114%,110%,97.8%,100%,109%,128%,115,114
Cc1ccc(/C(C#N)=C/c2ccc3c(c2)OCO3)cc1,25.5%,77%,94%,112%,,73.8%,83.8%,44.5%,64.1%,87.1%,-11.1% (active),32%,49.7%,72.8%,74.3%,26.1%,82.8,72.4
COc1ccc(NC(=O)CCl)cc1,56.3%,55.8%,80.8%,68.2%,,,,,62.7%,66.3%,87%,98.3%,64.4%,53.5%,99.6%,85.5%,87.7,59
O=C(c1ccccc1)C1CCC1,92.7%,98.9%,99.1%,109%,,108%,115%,107%,99.7%,,112%,103%,71.5%,106%,100%,105%,100,114
CC(=O)OC(C(=O)O)c1ccccc1 (stereo not given),104%,88.2%,102%,105%,118%,120%,,108%,118%,122%,105%,101%,,108%,96.3%,106%,,
